# Assay results taken from PubChem BioAssay (Tox21).
# Unmarked numbers belong to inactive results. Inconclusive results are not listed. Entries that show only a call come without a potency. Active and inactive are the calls of the source. Unless noted, the call rests on the fitted dose curve; in most records, active means well fitted curve in the direction sought with a large enough effect in the repeat runs; inconclusive means weak or mixed curves; inactive means no such curve, though single readings can be large; an effect the other way counts as inactive or inconclusive.
# Experiments:
# [1] = target: Thyrotropin receptor (Homo sapiens) (UniProt P16473); experiment: qHTS assay to identify small molecule antagonists of the thyroid stimulating hormone receptor (TSHR) signaling pathway (AID 1259385; calls by dose curve; further: nearly all actives have a fitted effect of over 20% in size)
# Thyrotropin receptor (Homo sapiens), sequence (P16473 whole entry, looked up): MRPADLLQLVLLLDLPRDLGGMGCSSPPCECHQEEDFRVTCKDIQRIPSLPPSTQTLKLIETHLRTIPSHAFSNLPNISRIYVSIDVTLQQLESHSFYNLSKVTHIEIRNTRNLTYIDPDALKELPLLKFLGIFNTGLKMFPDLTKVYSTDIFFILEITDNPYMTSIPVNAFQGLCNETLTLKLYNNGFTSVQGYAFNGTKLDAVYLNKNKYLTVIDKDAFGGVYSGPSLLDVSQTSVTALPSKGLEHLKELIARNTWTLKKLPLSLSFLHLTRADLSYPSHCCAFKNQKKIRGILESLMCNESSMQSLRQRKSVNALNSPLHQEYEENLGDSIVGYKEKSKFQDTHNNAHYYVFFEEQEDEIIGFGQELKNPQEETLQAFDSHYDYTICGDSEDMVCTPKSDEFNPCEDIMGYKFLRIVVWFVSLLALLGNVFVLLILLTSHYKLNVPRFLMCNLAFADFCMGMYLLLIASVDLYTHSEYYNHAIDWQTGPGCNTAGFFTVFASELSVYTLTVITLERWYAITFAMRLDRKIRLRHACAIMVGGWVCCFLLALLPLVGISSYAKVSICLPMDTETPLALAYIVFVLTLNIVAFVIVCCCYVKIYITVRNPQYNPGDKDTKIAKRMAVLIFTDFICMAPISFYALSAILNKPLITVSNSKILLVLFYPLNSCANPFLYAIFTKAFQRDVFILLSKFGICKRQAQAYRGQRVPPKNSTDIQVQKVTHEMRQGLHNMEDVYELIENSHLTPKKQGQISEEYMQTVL
# How it was run: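 TSHR-HEK293 cells (800/well) plated 18 h, then compounds with Ro20-1724 and TSH at 1.5 ng/mL final, 30 min at room temperature. cAMP quantified by HTRF (cAMP-d2/anti-cAMP-cryptate, 1 h); 15 concentrations in triplicate.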
# [2] = target: Progesterone receptor (Homo sapiens) (UniProt P06401); experiment: qHTS assay to identify small molecule agonists of the progesterone receptor (PR) signaling pathway (AID 1346784; calls by dose curve; further: nearly all actives have a fitted effect of over 30% in size)
# Progesterone receptor (Homo sapiens), sequence (P06401 whole entry, looked up): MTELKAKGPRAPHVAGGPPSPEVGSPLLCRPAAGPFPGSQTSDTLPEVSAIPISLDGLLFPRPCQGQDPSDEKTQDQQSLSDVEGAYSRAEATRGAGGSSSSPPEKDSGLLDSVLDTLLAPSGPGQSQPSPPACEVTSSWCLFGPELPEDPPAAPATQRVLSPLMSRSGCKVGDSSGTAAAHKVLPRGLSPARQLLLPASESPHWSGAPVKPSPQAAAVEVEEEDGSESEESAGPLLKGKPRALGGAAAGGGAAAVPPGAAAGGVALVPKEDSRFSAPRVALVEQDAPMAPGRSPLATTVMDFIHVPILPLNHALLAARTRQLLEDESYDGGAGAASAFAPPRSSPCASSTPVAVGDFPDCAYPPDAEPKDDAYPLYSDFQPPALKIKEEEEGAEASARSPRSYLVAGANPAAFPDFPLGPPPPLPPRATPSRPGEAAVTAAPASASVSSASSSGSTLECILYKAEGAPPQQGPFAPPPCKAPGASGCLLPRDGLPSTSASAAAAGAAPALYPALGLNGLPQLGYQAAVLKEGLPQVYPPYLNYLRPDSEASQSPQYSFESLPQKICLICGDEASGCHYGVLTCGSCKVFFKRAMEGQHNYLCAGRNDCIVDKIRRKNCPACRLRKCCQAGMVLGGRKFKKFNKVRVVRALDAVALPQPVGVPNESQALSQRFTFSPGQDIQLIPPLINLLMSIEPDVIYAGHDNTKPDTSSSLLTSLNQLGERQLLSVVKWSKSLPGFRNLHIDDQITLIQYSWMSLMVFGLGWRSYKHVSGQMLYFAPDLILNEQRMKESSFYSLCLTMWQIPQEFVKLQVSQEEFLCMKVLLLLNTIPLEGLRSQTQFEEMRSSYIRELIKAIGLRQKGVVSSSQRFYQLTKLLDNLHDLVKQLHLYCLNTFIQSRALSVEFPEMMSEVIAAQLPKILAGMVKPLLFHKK
# How it was run: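 Reporter assay, GripTite PR-UAS-bla HEK 293T cells: 16 hr exposure to DMSO-dissolved compounds at 37C, 5% CO2, in steroid-depleted (2% charcoal-stripped FBS) medium; beta-lactamase measured by FRET fluorescence.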
# [3] = qHTS assay to identify small molecule antagonists of the progesterone receptor (PR) signaling pathway - cell viability counter screen (AID 1346798); further: series mostly up to about 92 µM; nearly all actives have a fitted effect of over 50% in size
# How it was run: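 In the same plates used for the beta-lactamase readout, cell viability of compound- and R5020-treated PR-UAS-bla HEK293T cells (16 hr, 37C) was assessed by CellTiter-Glo luminescence.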
# [4] = qHTS assay to identify small molecule agonists of the progesterone receptor (PR) signaling pathway - cell viability counter screen (AID 1346799; calls by dose curve; further: nearly all actives have a fitted effect of over 45% in size)
# How it was run: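 Multiplexed viability read: CellTiter-Glo luminescence, 30 min RT, following LiveBLAzer FRET measurement on PR-UAS-bla HEK293T cells exposed to compounds 16 hr.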
# [5] = qHTS assay to identify small molecule agonists of the TGF-beta/Smad signaling pathway - cell viability counter screen (AID 1346829); further: top concentration of the series differs between compounds; nearly all actives have a fitted effect of over 45% in size
# How it was run: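 HEK 293T SBE-bla line, 5 hr compound exposure at 37 C, multiplexed CellTiter-Glo viability read by luminescence.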
# [6] = qHTS assay to identify small molecule agonists of the TGF-beta/Smad signaling pathway (AID 1346859; active means well fitted activation curve with a large enough effect in the signal ratio in the repeat runs, not every such curve was filed as active; the % refers to the signal ratio; further: series mostly up to about 77 µM)
# How it was run: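 Screening used HEK 293T SBE-bla cells at 4,000/well. Test agents: 5 hr, 37 C. Detection: FRET substrate, 2 hr RT, then excitation 405 nm with emissions at 460 and 530 nm.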
# [7] = Caspase-3/7 induction in HepG2 cells by small molecules, qHTS assay (AID 1346978); further: nearly all actives have a fitted effect of over 15% in size
# How it was run: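 Wild-type HepG2 cells, 2,000/well, settled 5 hr at 37 C and 5% CO2, then compound-treated for 17 hr; caspase-3/7 activity read by luminescent Caspase-Glo 3/7 after 30 min at room temperature.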
# [8] = Caspase-3/7 induction in CHO-K1 cells by small molecules, qHTS cell viability counter screen (AID 1346979); further: nearly all actives have a fitted effect of over 35% in size; further: potency means the concentration at half of the fitted maximal effect
# How it was run: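 Following a 5hr settling period, CHO-K1 cells at 1,500 per well received DMSO-dissolved compounds. Cell viability was quantified 16hr later by CellTiter-Fluor fluorescence, measured after 1hr with reagent at 37C.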
# [9] = Caspase-3/7 induction in CHO-K1 cells by small molecules, qHTS assay (AID 1346980); further: nearly all actives have a fitted effect of over 15% in size
# How it was run: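 Wild-type CHO-K1 cells exposed to compounds for 17hr at 37 C, 5% CO2. Caspase-3/7 activity then measured by Caspase-Glo 3/7 luminescence after 30min at room temperature.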
# [10] = Caspase-3/7 induction in HepG2 cells by small molecules, qHTS cell viability counter screen (AID 1346981); further: nearly all actives have a fitted effect of over 30% in size; further: potency means the concentration at half of the fitted maximal effect
# How it was run: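 Wild-type HepG2 cells (2,000/well) were allowed to settle for 5 hr at 37 C, 5% CO2, then dosed with compounds in DMSO by pin transfer. After 16 hr at 37 C, CellTiter-Fluor was added and fluorescence read 1 hr later.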
# [11] = target: Nuclear receptor subfamily 1 group I member 2 (Homo sapiens) (UniProt O75469); experiment: Human pregnane X receptor (PXR) small molecule agonists, qHTS assay (AID 1346982); further: nearly all actives have a fitted effect of over 35% in size; further: potency means the concentration at half of the fitted maximal effect
# Nuclear receptor subfamily 1 group I member 2 (Homo sapiens), sequence (O75469 whole entry, looked up): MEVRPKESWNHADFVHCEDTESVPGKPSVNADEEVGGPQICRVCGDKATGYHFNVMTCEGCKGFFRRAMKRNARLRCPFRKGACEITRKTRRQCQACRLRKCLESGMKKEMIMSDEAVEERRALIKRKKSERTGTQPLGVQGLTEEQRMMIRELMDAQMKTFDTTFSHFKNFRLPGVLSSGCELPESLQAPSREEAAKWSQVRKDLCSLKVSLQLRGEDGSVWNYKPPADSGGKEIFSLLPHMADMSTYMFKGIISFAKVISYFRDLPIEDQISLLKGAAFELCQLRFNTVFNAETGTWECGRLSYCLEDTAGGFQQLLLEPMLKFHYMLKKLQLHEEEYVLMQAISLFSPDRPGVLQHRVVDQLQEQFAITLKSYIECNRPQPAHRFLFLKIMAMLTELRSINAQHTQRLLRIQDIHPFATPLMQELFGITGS
# How it was run: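 PXR-Luc HepG2 cells (CYP3A4 promoter-driven luciferase) were seeded in medium with 5% charcoal-stripped FBS, left 5 hr at 37 C, then exposed to compounds in DMSO for 24 hr. Luminescence was read after ONE-Glo addition.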
# [12] = qHTS assay to identify small molecule antagonists of the TGF-beta/Smad signaling pathway - cell viability counter screen (AID 1346824); further: nearly all actives have a fitted effect of over 50% in size
# How it was run: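 SBE-bla HEK 293T cells, incubated overnight, then compound plus 0.25 ng/mL TGF-beta1 (stock added) for 5 hr at 37 C. Viability was read in the same wells by CellTiter-Glo luminescence after 30 min at room temperature.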
# [13] = target: Thyrotropin-releasing hormone receptor (Homo sapiens) (UniProt P34981); experiment: qHTS assay to identify small molecule antagonists of the thyrotropin-releasing hormone receptor (TRHR) signaling pathway (AID 1346877; active means well fitted inhibition curve with a large enough effect in the repeat runs, not every such curve was filed as active; further: series mostly up to about 51 µM)
# Thyrotropin-releasing hormone receptor (Homo sapiens), sequence (P34981 whole entry, looked up): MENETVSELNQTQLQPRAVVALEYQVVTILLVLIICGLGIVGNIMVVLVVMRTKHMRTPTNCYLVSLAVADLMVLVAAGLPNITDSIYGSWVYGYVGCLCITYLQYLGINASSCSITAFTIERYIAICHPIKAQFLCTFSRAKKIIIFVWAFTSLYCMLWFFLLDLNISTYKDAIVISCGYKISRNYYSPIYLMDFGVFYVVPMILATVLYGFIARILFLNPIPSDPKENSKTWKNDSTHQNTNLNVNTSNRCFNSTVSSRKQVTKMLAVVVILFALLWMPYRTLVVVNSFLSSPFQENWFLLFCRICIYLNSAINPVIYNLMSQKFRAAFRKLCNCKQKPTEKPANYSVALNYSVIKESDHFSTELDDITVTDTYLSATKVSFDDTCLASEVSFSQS
# How it was run: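 TRHR-expressing HEK293 cells were seeded, cultured 18 h at 37 °C, then loaded with calcium dye for 2 h. Compounds were pre-incubated 5 min at room temperature before 1 nM TRH (final) was added, and kinetic fluorescence was recorded for 3 min.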
# [14] = Human pregnane X receptor (PXR) small molecule agonists, qHTS cell viability counter screen (AID 1346977); further: nearly all actives have a fitted effect of over 50% in size; further: potency means the concentration at half of the fitted maximal effect
# How it was run: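 In each well, the PXR reporter HepG2 line was checked for viability: CellTiter-Fluor reagent added 23hr post-dosing, fluorescence read after 1hr incubation at 37C.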
# [15] = qHTS assay to identify small molecule agonists of the estrogen receptor alpha (ER-alpha) signaling pathway in the presence of an antagonist - cell viability counter screen (AID 1259386);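 further: cells exposed to compounds for 22 h at 37 °C before the viability read; nearly all actives have a fitted effect of over 30% in size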; further: potency means the concentration at half of the fitted maximal effect
# How it was run: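 VM7Luc4E2 cells (endogenous full-length ER-alpha, 4×ERE-luciferase) were held 5 days in phenol red-free medium with 10% charcoal-stripped FBS, plated, then given 10.0nM ICI-182,780 and compounds at 15 concentrations for 22hr at 37C; viability read by CellTiter-Fluor fluorescence.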
# [16] = target: Progesterone receptor (Homo sapiens) (UniProt P06401); experiment: qHTS assay to identify small molecule antagonists of the progesterone receptor (PR) signaling pathway (AID 1346795; active means well fitted inhibition curve with a large enough effect in the signal ratio in the repeat runs, not every such curve was filed as active; the % refers to the signal ratio)
# How it was run: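 Stimulus R5020 at 1 nM final; cells HEK293T PR-UAS-bla; medium with 2% charcoal-stripped FBS; compound exposure 16 hr at 37C, 5% CO2; detection by FRET beta-lactamase substrate, 2 hr, room temperature.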
# [17] = target: Nuclear receptor subfamily 1 group I member 2 (Rattus norvegicus) (UniProt Q9R1A7); experiment: Rat pregnane X receptor (rPXR) activation by small molecules, qHTS assay (AID 1346983); settings: rPXR luciferase reporter cells, One-Glo luminescence, 24 h; max activation: stronger effect = higher value; further: nearly all actives have a fitted effect of over 20% in size
# Nuclear receptor subfamily 1 group I member 2 (Rattus norvegicus), sequence (Q9R1A7 whole entry, looked up): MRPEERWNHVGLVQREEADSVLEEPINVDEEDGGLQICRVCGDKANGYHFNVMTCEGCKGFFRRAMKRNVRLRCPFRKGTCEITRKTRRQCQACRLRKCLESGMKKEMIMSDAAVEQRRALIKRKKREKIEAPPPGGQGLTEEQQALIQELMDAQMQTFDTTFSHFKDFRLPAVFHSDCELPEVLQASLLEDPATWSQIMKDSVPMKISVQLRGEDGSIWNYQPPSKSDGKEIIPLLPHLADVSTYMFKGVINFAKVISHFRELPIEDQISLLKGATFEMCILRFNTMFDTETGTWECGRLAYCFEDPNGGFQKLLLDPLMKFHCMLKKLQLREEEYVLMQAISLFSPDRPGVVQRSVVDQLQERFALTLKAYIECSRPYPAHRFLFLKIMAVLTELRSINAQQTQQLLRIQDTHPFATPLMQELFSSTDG
# How it was run: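 Cell-based rPXR activation assay: rPXR cells, 2,000 per well, rested 5hr at 37 C, then exposed to compounds in DMSO for 24 hr at 37 C. Luciferase activity read by One-Glo luminescence after 30 min at room temperature.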
# [18] = target: Nuclear receptor subfamily 1 group I member 2 (Homo sapiens) (UniProt O75469); experiment: CYP3A4 induction through human pregnane X receptor (PXR) by small molecules, qHTS assay (AID 1346984); further: nearly all actives have a fitted effect of over 40% in size
# How it was run: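 DPX-2 cells (HepG2 co-transfected with PXR and CYP3A4 promoter-luciferase) treated with compounds 24 h at 37C; luciferin-IPA CYP3A4 substrate 3uM final added for 3 h, then One-Glo; luminescence read. qHTS format.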
# [19] = target: Nuclear receptor subfamily 1 group I member 2 (Homo sapiens) (UniProt O75469); experiment: Human pregnane X receptor (PXR) activation by small molecules, qHTS assay (AID 1346985); further: nearly all actives have a fitted effect of over 40% in size
# How it was run: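 DPX-2 cells (HepG2 co-transfected with a PXR response element and a CYP3A4-promoter luciferase construct) were seeded at 2,000 per well, rested 5 hr at 37C, then exposed to DMSO-dissolved compounds for 24 hr. Activation was read as luciferase luminescence.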
# [20] = target: Thyrotropin-releasing hormone receptor (Homo sapiens) (UniProt P34981); experiment: qHTS assay to identify small molecule agonists of the thyrotropin-releasing hormone receptor (TRHR) signaling pathway (AID 1346891; calls by dose curve; further: series mostly up to about 58 µM)
# How it was run: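 Readout was intracellular calcium fluorescence in TRHR-Hek293 cells. Cells were incubated 18 h, dye-loaded 2 h at 37 °C, and treated with compound in agonist mode.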
SMILES,Potency [1],Potency [2],Potency [3],Potency [4],Potency [5],Potency [6],Potency [7],Potency [8],Potency [9],Potency [10],Potency [11],Potency [12],outcome [13],Potency [14],Potency [15],Potency [16],max activation [17],Potency [18],Potency [19],Potency [20]
c1ccc2sc(SN(C3CCCCC3)C3CCCCC3)nc2c1,inactive,inactive,inactive,inactive,inactive,inactive,inactive,inactive,inactive,inactive,17 µM (active),,,,,,,,,
N#CCCN(CCO)CCO,inactive,inactive,inactive,,inactive,,inactive,inactive,inactive,inactive,inactive,inactive,inactive,inactive,,,,,,
CN1C(=O)OC(C)(C)C1=O,,inactive,inactive,inactive,inactive,inactive,inactive,inactive,inactive,inactive,37.9 µM (active),inactive,,,inactive,inactive,-2.55%,inactive,inactive,
CC1=C(Br)C(=O)C(Br)=C/C1=C(/c1ccccc1S(=O)(=O)O)c1cc(Br)c(O)c(Br)c1C,,inactive,inactive,inactive,inactive,inactive,inactive,18.6 µM (active),inactive,37 µM (active),inactive,inactive,inactive,20.8 µM (active),18.6 µM (active),inactive,,,,inactive
